Values joined by “and” are separate entries in the source; they are usually repeats but may differ in a detail not shown here. Equal entries are not always repeated. The panel holds about 83,000 compounds, 20% with a hit somewhere; the sample as a whole holds those more often.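 Activity criterion: percent growth below 10, measured after cells in 96-well plates were exposed to a single compound concentration for 48 hours.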 Active and inactive are the calls of the source.
system: UACC-62 melanoma; test: NCI-60 one-dose screen, 48 h (100 = growth as untreated, 0 = no growth, -100 = all killed); details: 10 µM unless noted

SMILES	growth
CC(=O)C1=C(C)N2C(=NC3=C(CCc4ccccc43)C2c2cccc(Br)c2)S1 (centres undefined)	52.3% [100 µM] (inactive) and 8.59% [100 µM] (active)
C=C1C(=O)O[C@@H]2C[C@@]3(C)CC(=O)C=C(C)[C@@H]3C[C@H]12	-95.6% [100 µM] (active) and -86.6% [100 µM] (active)
CC(C)C1OC(N)=C(C#N)C1(C#N)C#N (centres undefined)	55.5% [100 µM] (inactive) and 25.9% [100 µM] (inactive)
COc1ccc(/C=C2/NC(=S)N=C2Cl)cc1	82.8% [100 µM] (inactive) and 23.4% [100 µM] (inactive)
CC(C)=CC(O)C/C(C)=C/CC/C(C)=C/CCC1(C)C(CCCO)/C(=C(/C)C=O)CCC1(C)O (centres undefined)	-21.5% [100 µM] (active) and 2.9% [100 µM] (active)
Clc1ccc(C2NN=C3c4ccccc4OCC32)cc1 (centres undefined)	4.4% [100 µM] (active) and -69.2% [100 µM] (active)
COc1ccc(OC)c(N(CN2C(=O)CCC2C(=O)O)C(C)=O)c1 (centres undefined)	80.4% [100 µM] (inactive) and 103% [100 µM] (inactive)
NC(Cc1ccc(S(=O)(=O)O)cc1)C(=O)NC(Cc1ccc(S(=O)(=O)O)cc1)C(=O)NC(Cc1ccc(S(=O)(=O)O)cc1)C(=O)NC(Cc1ccc(S(=O)(=O)O)cc1)C(=O)O (centres undefined)	86.3% [100 µM] (inactive) and 93.4% [100 µM] (inactive)
CCOC(=O)c1cc(C)nc2c1c(=O)n(-c1ccccc1)c(=O)n2CCCCN1CCN(c2ncccn2)CC1	97.1% [100 µM] (inactive) and 82.3% [100 µM] (inactive)
COc1ccc(C2c3cc4c(c(OC)c3CC3OCC(=O)C32)OCO4)cc1OC (centres undefined)	26% [100 µM] (inactive) and 3.65% [100 µM] (active)
CC(C)=CCc1c(OC(=O)c2c(C)cc(O)cc2O)cc(CO)c(CO)c1O	-76.6% [100 µM] (active) and -100% [100 µM] (active)
COc1cc([C@H]2OC[C@H]3[C@@H]2CO[C@@H]3c2cc(OC)c3c(c2)OCO3)cc(OC)c1OC	43.3% [100 µM] (inactive) and 24% [100 µM] (inactive)
CCC(c1ccc(N(C)C)cc1)C1NC(=S)NC1=O (centres undefined)	20.7% [100 µM] (inactive) and 17.1% [100 µM] (inactive)
COc1c2c(c3c(c1OC)c(=O)c1ccccc1n3C)OCO2	58.8% [100 µM] (inactive)
COc1cc2c3cc1Oc1c(OC)c(OC)cc4c1C(Cc1ccc(O)c(c1)-c1cc(ccc1OC)CC3N(C)CC2)N(C)CC4 (centres undefined)	-88% [100 µM] (active) and -95.6% [100 µM] (active)
O[C@H]1[C@H](O)[C@@H](Cn2nnc(-c3ccccc3)c2-c2ccccc2)OCO[C@@H]1Cn1nnc(-c2ccccc2)c1-c1ccccc1	-77.8% [100 µM] (active)
C[C@@H]1C[C@](O)([C@@H](C)Cl)C(=O)O[C@@H]2CCN3CC=C(COC(=O)[C@]1(C)O)[C@H]23	77.3% [100 µM] (inactive) and 83.1% [100 µM] (inactive)
CCCCCCSC[C@H](OC(C)=O)[C@@H](OC(C)=O)[C@@H](OC(C)=O)[C@@H](COC(C)=O)OC(C)=O	51.3% [100 µM] (inactive) and 71.8% [100 µM] (inactive)
O=C1NC(N/N=C\C(O)C(O)C(O)C(O)CO)=N/C1=C\c1ccc(Cl)cc1 (centres undefined)	-24.3% [100 µM] (active) and -100% [100 µM] (active)
NC(=O)CC1OC(=O)Cc2cc3c(c(O)c21)C(=O)c1c(O)cccc1C3=O (centres undefined)	67.9% [100 µM] (inactive)
COc1ccc2cc(CN3CCC(C4CCNCC4)CC3)ccc2c1	-93.1% [100 µM] (active) and -100% [100 µM] (active)
COc1ccc2cc1Oc1ccc(cc1)C[C@@H]1c3cc(c(OC)cc3CCN1C)Oc1c(OC)c(OC)cc3c1[C@H](C2)N(C)CC3	20.3% [100 µM] (inactive) and -83.9% [100 µM] (active)
OCc1ccccc1OC1OC(CO)C(O)C(O)C1O (centres undefined)	85.4% [100 µM] (inactive) and 95.9% [100 µM] (inactive)
COc1cc(-c2nc(SC)nc3c2CCc2ccccc2-3)cc(OC)c1OC	42.6% [100 µM] (inactive) and 23.7% [100 µM] (inactive)

Reference: PubChem BioAssay (NCI)
